In the library only some 27% were active in any assay of this set; here they are far more common.
CYP2C9 activ: CYP2C9 (human) activation. hit rate 1.4% among 96,000. P11712. recombinant CYP2C9, luciferin-H conversion, luminescence; active compounds read high; factor 1 = untreated enzyme, 0 = blocked. activation factor at 5 µM;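 active = activation factor of 2 or more for CYP2C9 at a 5 µM dose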;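 note: 0 = sulfaphenazole-blocked wells and 1 = vehicle-only wells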
CYP2C19 act: activators of human cytochrome P450 2C19; AID 1025; 96,000 tested, under 10 active; P33261; recombinant CYP2C19, luciferin-H EGE luminescence; active compounds read high; 0 = fully inhibited enzyme, 1 = untreated enzyme; activation factor at 5 µM;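 active = activation factor of at least 2 at 5 µM in the primary screen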;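 note: 0 = wells with 2.5 mM tranylcypromine and 1 = vehicle-only wells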
CYP2C19 inhib: blocks human cytochrome P450 2C19; P33261; CYP2C19 Supersomes, luciferin-H EGE luminescence, 30 min; inhibition, % at 5 µM; hit rate 21% among 96,000;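 active = CYP2C19 inhibition above a set limit at 5 µM in the primary screen, cut at about 50% in these data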;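 note: plate controls were negative control wells for no effect and 2.5 mM tranylcypromine positive control for full effect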
Cav3 T inh: blocks human Cav3.2 T-type calcium channel; O95180; B-score at 10 µM; AID 449739; hit rate 4% among 100,000; Cav3.2-expressing cells, Fluo-4 calcium fluorescence FDSS; active compounds read low;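 active = single-dose well whose peak fluorescence ratio is a statistical outlier from its plate by either plate-standardised score or position-corrected B-score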
CYP2C9 inh: human CYP2C9 inhibition | AID 777 | P11712 | CYP2C9 Supersomes, luciferin-H conversion, luminescence | hit rate 20% among 96,000 | inhibition, % at 5 µM;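 active = blocking of liver enzyme CYP2C9 beyond about 50% at 5 µM, limit read from the data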
* marks the source's active call; other numbers are inactive results; / = no result given.

SMILES | CYP2C9 activ | CYP2C19 act | CYP2C19 inhib | Cav3 T inh | CYP2C9 inh
NS(=O)(=O)c1ccc(CCNC(=O)[C@@H]2CCCN2S(=O)(=O)c2ccccc2F)cc1 | 0.4 | 1 | -2 | 0.58 | 61*
CC(NC(=O)c1cccc(C(F)(F)F)c1)C1CCCO1 (stereo unspecified) | 0.9 | 0.7 | 29 | 1.6 | 12
CCC(C)(C)NC(=O)CN(Cc1cccs1)C(=O)C(=O)Nc1ccc2c(c1)OCCO2 | 0.3 | 0.5 | 46 | -1.2 | 72*
Cc1cccc(NC(=O)CN(C)S(=O)(=O)c2ccccc2)n1 | 0.8 | 0.8 | 19 | 0.58 | 23
COc1cc(O)c(C(CC(=O)N2CCOCC2)c2cc(OC)c(OC)c(OC)c2)c(OC)c1 (stereo unspecified) | / | / | / | 0.73 | /
Cc1cc(C)n(-c2nc3ccccc3nc2N2CCN(S(=O)(=O)c3ccc4ccccc4c3)CC2)n1 | 0.5 | 0.7 | 33 | -3.5 | 50
O=C(Cn1cnc2c(oc3ccccc32)c1=O)NCC1CCCO1 (stereo unspecified) | 0.8 | 1 | -2 | 0.19 | 17
O=C(C(NS(=O)(=O)c1cccs1)c1ccccc1)N1CCN(c2ccccc2F)CC1 (stereo unspecified) | 0.4 | 0.3 | 69* | 0.026 | 56*
O=C(c1cccn2c(=O)c3ccc(Cl)cc3nc12)N1CCN(Cc2ccc3c(c2)OCO3)CC1 | 0.3 | 0.8 | 19 | 0.11 | 70*
CCOC(=O)c1sc(=S)n(-c2ccc(F)c(F)c2)c1N | 1 | 0.8 | 18 | -0.6 | 4
CCCc1nc2ccccc2c(=O)n1N | 1 | 1 | 5 | 0.041 | 4
Cc1c(NC(=O)CSc2nccn2C)c(=O)n(-c2ccccc2)n1C | 1.1 | 1.1 | -6 | 0.79 | -9
O=C1CC(c2ccccc2)CN1S(=O)(=O)c1ccccc1 (stereo unspecified) | 2.5* | 0 | 99* | 0.067 | -152
CC1CN(Cc2cc(=O)[nH]c(C(C)C)n2)CC(C)O1 (stereo unspecified) | 0.8 | 0.9 | 10 | 0.64 | 20
O=C(CSc1nc2ccccc2nc1SCC(=O)N1CCOCC1)N1CCOCC1 | 0.9 | 1.1 | -14 | 0.0006 | 11
Cc1cc2c(cc1C)-c1nnnn1C(C)(C)C2 | 1 | 0.4 | 59* | 0.0062 | 4
O=C(Cn1nc(-c2ccccc2)nc1-c1ccccc1)OC1CCCCC1 | / | / | / | -1.9 | /
COC(=O)C1=C(N)Oc2cc(N(C)C)ccc2C1c1ccccc1OC (stereo unspecified) | 1.1 | 0.7 | 26 | -7* | -9
CCN1CCCC1CNS(=O)(=O)c1cc(Br)cc2c1N(C(=O)C1CC1)CC2 (stereo unspecified) | 0.5 | 1 | -5 | 1.5 | 48
O=[N+]([O-])c1cc(-c2nnc(C34CC5CC(CC(C5)C3)C4)o2)cc([N+](=O)[O-])c1 | 1.1 | 1.1 | -7 | / | -8
Cc1ccc(N2C(=O)C3CC(c4ccccc4)=C4C5C=CC(C6C(=O)N(c7ccc(C)cc7C)C(=O)C56)C4C3C2=O)c(C)c1 (stereo unspecified) | 0.2 | 0.9 | 13 | -0.68 | 85*
Cc1cc2c3c(c1C)C1(C(=O)N3C(C)(C)CC2C)C(C#N)=C(N)Oc2cc(O)ccc21 (stereo unspecified) | 1 | 1.1 | -6 | -3.1 | 0
CCCC1=C(C(=O)OCC)C(c2cccs2)C(C#N)=C(N)O1 (stereo unspecified) | 0.3 | 0.2 | 79* | -1.9 | 67*
CCOc1ccccc1NC(=O)CSc1ncnc2c1oc1ccccc12 | 0.1 | 1 | 4 | -0.93 | 85*
CN1CC(=O)N(CC(=O)NCc2ccc3c(c2)OCO3)C1=O | 1 | 1.1 | -6 | 0.64 | 0
SMILES | CYP2C9 activ | CYP2C19 act | CYP2C19 inhib | Cav3 T inh | CYP2C9 inh
CN(Cc1nc(-c2ccncc2)no1)S(=O)(=O)c1ccc(Cl)cc1 | 0.1 | 0 | 96* | -0.35 | 93*
Cn1c(Cn2c(C(F)(F)F)nc3ccccc32)nc2ccccc21 | 1 | 0.7 | 27 | 0.16 | 4
CCOC(=O)Cc1csc(NC(=O)CSc2nnnn2-c2ccc(F)cc2)n1 | 0.5 | 0.8 | 16 | -4.5* | 49
CCN(CC)S(=O)(=O)N1CCC(C(=O)NCC2COc3ccccc3O2)CC1 (stereo unspecified) | / | / | / | -0.009 | /
CC(C)c1ccc(CNCc2ccccc2)cc1 | 0.9 | 0.2 | 75* | 0.12 | 8
Cc1cc(C(=O)C(=O)N(C)C)c(C)n1-c1ccc([N+](=O)[O-])cc1 | 1 | 0.3 | 72* | 0.7 | 3
CC(C)(C)C(=O)Nc1ccc(C(=O)NNC(=O)Cc2ccccc2)cc1 | 1.3 | 1.1 | -8 | -0.035 | -25
Cc1cc(N2CCCC2)ccc1/C=N/n1cnnc1 | 0.1 | 0 | 99* | 0.54 | 86*
COc1ccc2c(c1)CCc1c(C(=O)NCCCn3ccnc3)noc1-2 | 0.3 | 0.2 | 82* | 0.33 | 69*
CCOc1ccc(C(=O)NCCCN(CC)CC)cc1 | 1 | 1 | -2 | 0.13 | -2
O=C(C1CC(c2ccc(F)cc2)=NO1)N1CCc2ccccc2C1 (stereo unspecified) | 0.8 | 0.4 | 63* | -0.063 | 16
O=C(Cn1ncc2c1-c1ccccc1OC2)N1CCN(Cc2ccc3c(c2)OCO3)CC1 | 0.3 | 0.9 | 8 | 1.4 | 68*
O=C(Nc1sccc1C(=O)N1CCOCC1)c1cccnc1 | 1.1 | 1 | -4 | 0.58 | -10
O=C(c1ccco1)N1CCN(C(=O)c2oc(=O)c3ccccc3c2-c2ccccc2)CC1 | 0.4 | 0.5 | 49 | 1.7 | 60*
O=C(O)C1CC(=O)N(Cc2ccccc2)C1 (stereo unspecified) | 1.4 | 1 | -2 | 0.24 | -40
Cc1c(C(=O)NCc2ccc3c(c2)OCO3)oc2ccc(S(=O)(=O)N3CCCC3)cc12 | 0.5 | 1 | 3 | / | 48
COc1ccc(N/C(=C(/C(Cl)=C(Cl)Cl)[N+](=O)[O-])n2nnc3ccccc32)cc1 | 0.4 | 1.1 | -5 | -1.6 | 55*
O=C1c2cccc3c(N4CCCCC4)ccc(c23)C(=O)N1CCO | 0.6 | 0.7 | 27 | -6.1* | 43
O=C(NCc1ccco1)C(c1cccs1)N(Cc1ccccc1)C(=O)Cn1nnc2ccccc21 (stereo unspecified) | 0.9 | 0.7 | 30 | -3.2 | 5
CC(C)C(C(=O)Nc1sc2c(c1C#N)CCCCC2)N1C(=O)c2ccccc2C1=O (stereo unspecified) | 0.4 | 0.7 | 35 | -8.7* | 64*
Cc1ccc(/C=N/N2C(=S)SC(C)(C)C2N(O)C(=O)Nc2ccc([N+](=O)[O-])cc2)cc1 (stereo unspecified) | 0.7 | 0.8 | 23 | -0.03 | 30
Cc1nc(SCC(=O)CC(=O)OC(C)C)c(C#N)c(C)c1C | 0.8 | 0.4 | 64* | -1.1 | 23
CCc1ccc(NC(=O)CCS(=O)(=O)c2cccc3nsnc23)cc1 | 0.2 | 0.1 | 87* | -0.042 | 85*
O=C(COC(=O)c1ccc(S(=O)(=O)N2CCCC2)cc1)NCc1ccccc1 | 0.4 | 0.6 | 42 | 0.022 | 56*
O=C(NCc1ccco1)c1ccc(COCC(F)(F)C(F)F)cc1 | 0.9 | 1 | -1 | 0.59 | 12
CC(C)Oc1cccc(C(=O)O)c1 | 0.9 | 1 | 1 | -0.069 | 6
CCN(CC)C(=O)/C(=C\c1ccc(Br)cc1)NC(=O)c1ccccc1OC | 0.3 | 0.7 | 28 | -1.3 | 73*
C/C(=N\O)C(=O)NCCCNCCCN(C)C | 1.3 | 1.2 | -22 | 0.89 | -31
CCc1ccccc1N(CC(=O)NCc1ccco1)C(=O)c1snc(C(N)=O)c1N | 0.3 | 0.1 | 95* | 1.6 | 69*
O=C(Nc1ccc2c(c1)OCCO2)C1CCN(C(=O)c2ccc(F)cc2)CC1 | 0.8 | 0.8 | 19 | 0.58 | 23

High-throughput results (PubChem)
